The source made the active and inactive calls. The calls were made as follows: active = hit-call score of the fitted dose curve at least 0.9, where 1 is the maximum; inactive = score below 0.9.
How the values were obtained:
[1] = ATG_E_Box_CIS: Attagene CIS-FACTORIAL HepG2 Assay for human Enhancer Box (E-box) (AID 2282936); settings: HepG2 E-box cis-reporter transcription, actives raise or lower the signal
Summary of the method: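 HepG2 cells transiently transfected with multiplexed cis-element reporter units, dosed 24 h; reporter mRNA quantified by RT-PCR, 6-FAM labelling, HpaI digestion and capillary electrophoresis. E-box (USF1) signal fitted bidirectionally vs DMSO.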

[2] = ATG_M_61_CIS: Attagene CIS-FACTORIAL HepG2 Assay for M61 Transcription Factor (Internal Marker) (AID 2282937); settings: HepG2 Attagene CIS-FACTORIAL M61 internal marker reporter; actives raise or lower the signal
Summary of the method: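 Transfect HepG2 with MRTUs; dose 24 h; isolate RNA; reverse-transcribe with DNase I treatment; PCR-amplify, FAM-label and cut with HpaI for 2 h at 37 C; resolve by CE. Bidirectional fitting against DMSO.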

[3] = ATG_EGR_CIS: Attagene CIS-FACTORIAL HepG2 Assay for human Early Growth Response 1 (EGR1) (AID 2282938); settings: HepG2 Attagene CIS-FACTORIAL EGR reporter mRNA; actives raise or lower the signal
Summary of the method: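 After a 24 h treatment of transiently transfected HepG2 cells, total RNA was reverse-transcribed and reporter sequences PCR-amplified, labelled and run on capillary electrophoresis. Reporters sit under cis-regulatory promoters sensing endogenous factors.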

[4] = ATG_M_19_CIS: Attagene CIS-FACTORIAL HepG2 Assay for M19 Transcription Factor (Internal Marker) (AID 2282939); settings: HepG2 Attagene CIS-FACTORIAL M19 internal marker reporter; actives raise or lower the signal
Summary of the method: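 In this multiplexed cell assay, transiently transfected HepG2 reporter units report endogenous transcription-factor activity; after 24 hours of treatment, labelled reporter cDNA fragments are quantified by capillary electrophoresis and fitted bidirectionally against DMSO.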

[5] = ATG_ERE_CIS: Attagene CIS-FACTORIAL HepG2 Assay for Estrogen Response Element (ERE) (AID 2282940); settings: HepG2 ERE cis-reporter, Attagene RNA transcript; actives raise or lower the signal
Summary of the method: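 Measuring endogenous transcription factor output, the assay doses transfected HepG2 cells for 24 hours and quantifies reporter transcripts by fluorescent RT-PCR and capillary electrophoresis, with DMSO as baseline.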

[6] = ATG_Ets_CIS: Attagene CIS-FACTORIAL HepG2 Assay for human Erythroblast Transformation Specific (ETS) (AID 2282941); settings: HepG2 ETS cis-reporter transcription, actives raise or lower the signal
Summary of the method: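 HepG2 cells transiently transfected with cis-promoter reporter transcription units were dosed for 24 h; reporter mRNA was measured by RT-PCR, 6-FAM primer extension, HpaI digestion and capillary electrophoresis, with bidirectional fitting against DMSO baseline.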

[7] = target: Hepatocyte nuclear factor 3-beta (Homo sapiens) (UniProt Q9Y261); test: ATG_FoxA2_CIS: Attagene CIS-FACTORIAL HepG2 Assay for human Forkhead box A2 (FOXA2) (AID 2282942); settings: HepG2 cis-reporter transcription factor activity, 24 h; actives raise or lower the signal
Chain of Hepatocyte nuclear factor 3-beta (Homo sapiens) (Q9Y261 whole entry, looked up): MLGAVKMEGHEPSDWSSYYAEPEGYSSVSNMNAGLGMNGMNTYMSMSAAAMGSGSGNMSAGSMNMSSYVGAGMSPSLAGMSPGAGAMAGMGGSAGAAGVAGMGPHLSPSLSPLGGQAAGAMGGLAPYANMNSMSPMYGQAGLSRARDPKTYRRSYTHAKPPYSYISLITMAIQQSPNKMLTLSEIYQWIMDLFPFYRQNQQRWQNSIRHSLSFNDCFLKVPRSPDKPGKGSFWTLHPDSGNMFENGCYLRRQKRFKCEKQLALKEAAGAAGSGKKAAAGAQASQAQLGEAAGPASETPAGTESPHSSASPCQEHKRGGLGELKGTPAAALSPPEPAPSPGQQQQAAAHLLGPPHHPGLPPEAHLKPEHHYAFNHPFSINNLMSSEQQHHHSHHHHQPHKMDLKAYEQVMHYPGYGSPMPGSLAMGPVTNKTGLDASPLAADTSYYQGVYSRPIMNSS
Summary of the method: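 24 h dosing of HepG2 bearing cis-reporter constructs; mRNA readout by RT-PCR/CE fluorescence; bidirectional fit, DMSO baseline.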

[8] = ATG_FoxO_CIS: Attagene CIS-FACTORIAL HepG2 Assay for human Forkhead box O (FoxO) (AID 2282943); settings: HepG2 Attagene cis-reporter, FoxO element, mRNA; actives raise or lower the signal
Summary of the method: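 HepG2 cells transiently transfected with cis-element-driven reporter units report endogenous FoxO activity. After 24 h chemical exposure, reporter mRNA quantified by RT-PCR, fluorescent labeling, HpaI digestion and capillary electrophoresis; bidirectional fit versus DMSO.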

[9] = ATG_GATA_CIS: Attagene CIS-FACTORIAL HepG2 Assay for human GATA Binding Protein (AID 2282944); settings: HepG2 GATA cis-element reporter, Attagene multiplex mRNA; actives raise or lower the signal
Summary of the method: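 Measures endogenous transcription factor-driven reporter mRNA in HepG2 cells transiently carrying cis-regulated constructs. 24 h dosing; RNA via oligo(dT) reverse transcription, PCR, HpaI digestion, capillary electrophoresis; fitted relative to DMSO.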

[10] = ATG_GLI_CIS: Attagene CIS-FACTORIAL HepG2 Assay for human Zinc Finger Protein GLI1 (AID 2282945); settings: HepG2, Attagene cis-factorial reporter mRNA, GLI element; actives raise or lower the signal
Summary of the method: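 Transiently transfected HepG2 cells report endogenous transcription factor activity via cis-element-driven reporter units. After 24 h compound exposure, reporter mRNA was measured by RT-PCR with capillary electrophoresis; bidirectional fitting against DMSO baseline.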

[11] = target: Bile acid receptor (Homo sapiens) (UniProt Q96RI1); test: ATG_IR1_CIS: Attagene CIS-FACTORIAL HepG2 Assay for human Nuclear Receptor Subfamily 1 Group H Member 4 (NR1H4), IR1 submotif (AID 2282946); settings: IR1 reporter transcription, actives raise or lower the signal
Chain of Bile acid receptor (Homo sapiens) (Q96RI1 whole entry, looked up): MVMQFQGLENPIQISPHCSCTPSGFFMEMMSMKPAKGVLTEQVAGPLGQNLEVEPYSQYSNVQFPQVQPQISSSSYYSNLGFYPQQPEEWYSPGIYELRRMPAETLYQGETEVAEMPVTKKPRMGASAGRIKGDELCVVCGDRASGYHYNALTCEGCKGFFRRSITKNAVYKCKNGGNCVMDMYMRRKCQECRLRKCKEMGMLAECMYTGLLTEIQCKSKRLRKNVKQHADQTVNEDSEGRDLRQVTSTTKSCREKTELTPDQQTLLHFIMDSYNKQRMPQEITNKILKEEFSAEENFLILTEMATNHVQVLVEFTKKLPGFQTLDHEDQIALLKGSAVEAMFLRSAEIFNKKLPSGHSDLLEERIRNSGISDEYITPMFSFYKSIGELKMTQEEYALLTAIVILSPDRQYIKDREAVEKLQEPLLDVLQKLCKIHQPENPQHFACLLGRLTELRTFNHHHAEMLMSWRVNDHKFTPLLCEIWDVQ
Summary of the method: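 HepG2 cells transiently transfected with multiple cis-promoter-driven reporter units to measure endogenous transcription factor activity; 24 h exposure. Reporter mRNA read by RT-PCR, FAM labelling, HpaI digestion and capillary electrophoresis. Bidirectional fit versus DMSO.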

[12] = ATG_ISRE_CIS: Attagene CIS-FACTORIAL HepG2 Assay for human Interferon Regulatory Factor 1 (IRF1) binding to an Interferon-Stimulated Response Element (ISRE) (AID 2282948); settings: HepG2 ISRE cis-reporter (Attagene), mRNA transcription readout; actives raise or lower the signal
Summary of the method: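 HepG2 cells transiently transfected with multiplexed cis-promoter reporter units; after 24 h compound exposure, reporter mRNA quantified by RT-PCR, FAM labelling, HpaI digestion and capillary electrophoresis. Bidirectional fit versus DMSO baseline.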

[13] = ATG_M_06_CIS: Attagene CIS-FACTORIAL HepG2 Assay for M06 Transcription Factor (Internal Marker) (AID 2282950); settings: HepG2 Attagene CIS-FACTORIAL M06 internal marker reporter; actives raise or lower the signal
Summary of the method: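 One of many multiplexed endpoints: HepG2 reporter mRNA after 24 h dosing, detected by RT-PCR and capillary electrophoresis fluorescence; gain or loss of signal analysed against DMSO.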

[14] = target: Hypoxia-inducible factor 1-alpha (Homo sapiens) (UniProt Q16665); test: ATG_HIF1a_CIS: Attagene CIS-FACTORIAL HepG2 Assay for human Hypoxia Inducible Factor 1 (HIF1A) (AID 2282951); settings: HepG2 Attagene cis-factorial HIF1a reporter transcription; actives raise or lower the signal
Chain of Hypoxia-inducible factor 1-alpha (Homo sapiens) (Q16665 whole entry, looked up): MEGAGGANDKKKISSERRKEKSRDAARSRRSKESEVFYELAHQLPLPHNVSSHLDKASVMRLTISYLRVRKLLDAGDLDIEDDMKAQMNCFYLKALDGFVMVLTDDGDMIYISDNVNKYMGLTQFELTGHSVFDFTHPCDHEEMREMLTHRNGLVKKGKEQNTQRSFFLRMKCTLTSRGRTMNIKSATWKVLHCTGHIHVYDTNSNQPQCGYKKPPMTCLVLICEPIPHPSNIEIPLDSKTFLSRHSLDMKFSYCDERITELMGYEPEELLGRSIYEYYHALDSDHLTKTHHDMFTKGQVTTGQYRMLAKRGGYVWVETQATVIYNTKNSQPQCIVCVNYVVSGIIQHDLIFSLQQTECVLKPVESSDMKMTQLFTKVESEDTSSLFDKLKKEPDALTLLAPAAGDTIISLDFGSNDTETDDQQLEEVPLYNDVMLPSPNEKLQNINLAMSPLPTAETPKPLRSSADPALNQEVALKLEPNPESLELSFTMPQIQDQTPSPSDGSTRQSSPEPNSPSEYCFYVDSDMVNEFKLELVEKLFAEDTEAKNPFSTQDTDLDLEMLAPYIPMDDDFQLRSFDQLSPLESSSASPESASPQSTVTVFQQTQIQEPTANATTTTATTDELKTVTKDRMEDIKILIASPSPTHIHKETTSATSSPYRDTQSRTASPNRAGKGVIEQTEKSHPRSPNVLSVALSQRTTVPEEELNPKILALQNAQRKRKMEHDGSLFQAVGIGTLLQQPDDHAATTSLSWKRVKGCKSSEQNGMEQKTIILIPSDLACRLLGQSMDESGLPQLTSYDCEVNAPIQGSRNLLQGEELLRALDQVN
Summary of the method: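 After 24 h chemical exposure of reporter-transfected HepG2 cells, reporter cDNA was PCR-amplified, labelled by 6-FAM primer extension (2 min 95 C, 20 s 68 C, 10 min 72 C), HpaI-cut (2 h, 37 C) and analysed by CE.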

[15] = target: Hepatocyte nuclear factor 6 (Homo sapiens) (UniProt Q9UBC0); test: ATG_HNF6_CIS: Attagene CIS-FACTORIAL HepG2 Assay for human Hepatocyte Nuclear Factor 6 (HNF6) (AID 2282952); settings: HepG2 Attagene cis-factorial HNF6 reporter transcription; actives raise or lower the signal
Chain of Hepatocyte nuclear factor 6 (Homo sapiens) (Q9UBC0 whole entry, looked up): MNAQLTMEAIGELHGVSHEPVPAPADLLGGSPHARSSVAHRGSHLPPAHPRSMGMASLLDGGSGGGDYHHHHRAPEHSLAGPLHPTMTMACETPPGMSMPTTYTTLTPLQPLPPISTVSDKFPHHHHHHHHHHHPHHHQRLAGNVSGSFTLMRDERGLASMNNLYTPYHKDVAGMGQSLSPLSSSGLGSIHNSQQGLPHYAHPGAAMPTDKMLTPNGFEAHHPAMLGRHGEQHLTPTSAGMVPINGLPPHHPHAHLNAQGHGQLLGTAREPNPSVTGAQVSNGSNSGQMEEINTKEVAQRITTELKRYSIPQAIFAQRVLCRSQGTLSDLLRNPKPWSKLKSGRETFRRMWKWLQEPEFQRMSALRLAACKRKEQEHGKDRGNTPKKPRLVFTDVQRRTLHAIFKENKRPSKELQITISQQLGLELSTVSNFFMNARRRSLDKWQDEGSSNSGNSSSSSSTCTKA
Summary of the method: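 HepG2 cells transiently transfected with cis-element-driven multiple reporter transcription units, dosed 24 h; reporter mRNA quantified by RT-PCR, FAM primer extension, HpaI digestion and capillary electrophoresis; bidirectional fit versus DMSO baseline.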

[16] = target: Heat shock factor protein 1 (Homo sapiens) (UniProt Q00613); test: ATG_HSE_CIS: Attagene CIS-FACTORIAL HepG2 Assay for human Heat Shock Transcription Factor 1 (HSE) (AID 2282953); settings: HepG2 HSE cis-reporter, Attagene RNA transcription; actives raise or lower the signal
Chain of Heat shock factor protein 1 (Homo sapiens) (Q00613 whole entry, looked up): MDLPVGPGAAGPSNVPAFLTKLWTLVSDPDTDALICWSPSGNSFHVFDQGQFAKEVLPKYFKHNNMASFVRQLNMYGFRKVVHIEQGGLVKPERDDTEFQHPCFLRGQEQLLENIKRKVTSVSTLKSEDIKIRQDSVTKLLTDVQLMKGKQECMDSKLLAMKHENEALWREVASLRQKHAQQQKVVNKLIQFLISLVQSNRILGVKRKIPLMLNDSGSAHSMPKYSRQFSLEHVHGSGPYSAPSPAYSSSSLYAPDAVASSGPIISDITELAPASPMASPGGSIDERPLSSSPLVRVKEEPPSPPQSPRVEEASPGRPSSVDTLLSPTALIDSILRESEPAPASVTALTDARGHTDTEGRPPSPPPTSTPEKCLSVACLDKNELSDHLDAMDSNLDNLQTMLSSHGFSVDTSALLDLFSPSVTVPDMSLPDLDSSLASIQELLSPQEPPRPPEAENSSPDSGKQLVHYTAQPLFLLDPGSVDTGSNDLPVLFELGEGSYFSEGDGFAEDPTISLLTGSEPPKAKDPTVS
Summary of the method: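 Using HepG2 with transfected cis-driven reporter constructs, compound effects on endogenous factor activity are scored as reporter mRNA change at 24 h. Detection: RT-PCR, HpaI digestion, capillary electrophoresis; bidirectional fitting to DMSO.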

[17] = ATG_MRE_CIS: Attagene CIS-FACTORIAL HepG2 Assay for human Metal Responsive Element (MRE) (AID 2282954); settings: HepG2 MRE cis-reporter transcription, Attagene multiplex; actives raise or lower the signal
Summary of the method: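 HepG2 cells transiently transfected with cis-element-driven reporter units; mRNA measured 24 h after dosing. Reporter transcripts quantified by RT-PCR, FAM labelling, HpaI digestion and capillary electrophoresis; bidirectional fit versus DMSO.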

[18] = ATG_M_32_CIS: Attagene CIS-FACTORIAL HepG2 Assay for M32 Transcription Factor (Internal Marker) (AID 2282949); settings: HepG2 Attagene cis-factorial M32 reporter, mRNA; actives raise or lower the signal;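 also: background control marker of the multiplexed CIS panel rather than a real target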
Summary of the method: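 Fluorescent capillary electrophoresis peaks of HpaI-digested, FAM-labelled RT-PCR reporter products give the signal. Source: transiently transfected human liver HepG2 cells, 24 h after chemical dosing; bidirectional fitting against DMSO.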

[19] = ATG_PBREM_CIS: Attagene CIS-FACTORIAL HepG2 Assay for human Phenobarbital-responsive Enhancer Module (PBREM) (AID 2282955); settings: HepG2 PBREM cis-reporter, Attagene multiplexed transcription; actives raise or lower the signal
Summary of the method: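 Measures endogenous factor action on a phenobarbital-responsive enhancer module. HepG2 transiently carrying cis reporters, 24 h treatment, mRNA read-out by RT-PCR plus capillary electrophoresis.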

[20] = ATG_GRE_CIS: Attagene CIS-FACTORIAL HepG2 Assay for human Glucocorticoid Response Elements (GRE) (AID 2282947); settings: HepG2 GRE cis-reporter, Attagene multiplex mRNA; actives raise or lower the signal
Summary of the method: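 Transiently transfected HepG2 cells carrying GRE cis-reporter units (endogenous TF activity) dosed 24 h; reporter mRNA quantified by RT-PCR, 6-FAM labelling, HpaI digestion and capillary electrophoresis. Bidirectional fit versus DMSO baseline.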

Measured: AC50

O=C1OC(=O)c2cc(Oc3ccc4c(c3)C(=O)OC4=O)ccc21
not listed: [18] | [19] | [20]
inactive: all other assays above

O=C1CCCCCN1SSN1CCCCCC1=O
active: [1] 182 µM | [3] 162 µM | [10] 155 µM | [12] 167 µM | [16] 133 µM | [17] 165 µM
not listed: [20]
inactive: all other assays above

CCC(Cc1ccccc1)(C(=O)c1ccc(N2CCOCC2)cc1)N(C)C (configuration not stated)
active: [1] 17 µM | [3] 31.6 µM | [5] 5.54 µM | [12] 27.2 µM | [14] 22.9 µM | [16] 65.9 µM | [17] 52.7 µM
not listed: [15] | [19] | [20]
inactive: all other assays above

CC(C)=CCCC(C)C=O (configuration not stated)
not listed: [20]
inactive: all other assays above

O=C(O)c1cc(Cl)cc([N+](=O)[O-])c1Cl
not listed: [13] | [16]
inactive: all other assays above

COCC(C)N (configuration not stated)
not listed: [12]
inactive: all other assays above

Nc1ccc(-c2ccc(F)cc2)cc1
active: [5] 18.2 µM
not listed: [13] | [20]
inactive: all other assays above

O=C(C(Cl)Cl)N1CCOC12CCCCC2
active: [3] 19.3 µM | [11] 5.74 µM
not listed: [12] | [16] | [17]
inactive: all other assays above

NC(=O)c1ccccc1O
not listed: [12] | [18] | [19]
inactive: all other assays above

COCCCOCCCOC
not listed: [20]
inactive: all other assays above

O=[N+]([O-])C1(Br)COCOC1
active: [1] 61 µM | [12] 52.5 µM | [16] 58.8 µM
not listed: [13] | [15] | [18]
inactive: all other assays above

CCCCCCOC(=O)C(C)CC (configuration not stated)
not listed: [18]
inactive: all other assays above

CC1=Nc2ccc3ccccc3c2C1(C)C
active: [16] 147 µM
not listed: [12] | [17] | [19] | [20]
inactive: all other assays above

COc1ccc([C@@H]2CC(=O)c3c(O)cc(O[C@@H]4O[C@H](CO[C@@H]5O[C@@H](C)[C@H](O)[C@@H](O)[C@H]5O)[C@@H](O)[C@H](O)[C@H]4O)cc3O2)cc1OC
not listed: [12] | [16] | [20]
inactive: all other assays above

CCCCCCCCCCOS(=O)(=O)O
not listed: [13] | [20]
inactive: all other assays above
